Reference: PubChem BioAssay (NCATS)
Results filed as inconclusive are left out. Activity calls are given as the source filed them. Calls follow the shape of the dose curve; as a rule, active = well fitted curve in the direction sought with a large enough effect; inconclusive = small, poorly fitted or top-dose-only effect, or another doubt; inactive = no such curve, though single readings can be large; an effect the other way counts as inactive or inconclusive.

How the values were obtained:
[1] = Cellular Toxicity (caspase-3) Mesangial (AID 660); settings: mesangial cells, normalized: DMSO 0%, 100 µM tamoxifen 100%; at 91.7 µM (top of the series);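 also: combined caspase 3 and 7 activity read by Caspase-Glo luminescence; cells exposed to compound for 16 h before the caspase read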
Procedure, shortened: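 Seed cells derived from normal human renal glomeruli, incubate 5 h, add compounds across concentrations and incubate 16 h at 37 °C. Caspase 3/7 activation is then quantified by luciferase light, with AC50 derived by Hill modeling.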

[2] = Cellular Toxicity (caspase-3) SK-N-SH (AID 661);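 also: 0% = DMSO basal and 100% = 10 µM staurosporine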
Procedure, shortened: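 Cells were seeded and incubated 5 hr at 37 °C, dosed with compound over a concentration range for 16 hr, then given Caspase-Glo 3/7 reagent for 1 hr at room temperature before luminescence reading.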

[3] = Cellular Toxicity (caspase-3) H-4-II-E (AID 663); settings: H-4-II-E rat hepatoma, scaled: DMSO 0%, 100 µM tamoxifen 100%; at 92.2 µM (top of the series);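 also: cells exposed to compound for 16 hr before readout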
Procedure, shortened: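 H-4-II-E rat hepatoma, 1500 cells/well, 5 hr settle at 37 °C; compound 16 hr, 37 °C, complete medium; Caspase-Glo 3/7, 20 min RT; luminescence. DMSO = 0%, 100 uM tamoxifen = 100%; Hill-equation AC50.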

[4] = Cellular Toxicity (caspase-3) Hek293 (AID 664); settings: HEK293 caspase-3 activation, DMSO = 0%, 100 µM tamoxifen = 100%; at 92.2 µM (top of the series);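 also: cells exposed to compound for 16 h at 37 °C before readout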
Procedure, shortened: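 qHTS, HEK293 (human embryonic kidney), 16 h cpd exposure in complete medium. Caspase-3/7 activation = luminescence increase; normalized to DMSO/100 uM tamoxifen; Hill-fit AC50.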

[5] = Cellular Toxicity (caspase-3) N2a (AID 665);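 also: compound exposure lasted 16 h at 37 °C before readout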
Procedure, shortened: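 Caspase-3/7 activation, measured as increased luminescence from aminoluciferin release, is quantified in mouse N2a cells exposed to compounds for 16 h. Values are normalized to DMSO and 10 uM staurosporine, with AC50 derived by Hill modelling.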

[6] = Cellular Toxicity (caspase-3) NIH 3T3 (AID 666);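 also: 0% = DMSO basal and 100% = 100 µM tamoxifen stimulation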
Procedure, shortened: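 Cells were plated at 1000 per well and incubated 5 hr at 37°C, then compound was added for 16 hr. Caspase-Glo 3/7 reagent followed for 20 min at room temperature before luminescence was read.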

[7] = Cellular Toxicity (caspase-3) Renal Proximal Tubule (AID 667); settings: Potency: caspase-3 activation;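 also: cells exposed to compound for 16 hours at 37 °C before detection; 0% = DMSO basal and 100% = 10 µM staurosporine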
Procedure, shortened: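 Luminescent caspase 3/7 signal from peptide-aminoluciferin cleavage measures apoptosis in freshly isolated rat kidney proximal tubule cells after 16 h compound exposure. Concentration-response data are normalized to DMSO and 10 uM staurosporine, and AC50 values come from Hill equation fits.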

[8] = target: Cytochrome P450 3A4 (Homo sapiens) (UniProt P08684); test: qHTS Assay for Inhibitors and Substrates of Cytochrome P450 3A4 (AID 884); also: % is scaled to controls: 0 for no effect and ±100 for the full control effect; nearly all actives have a fitted effect of over 50% in size
Procedure, shortened: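 Luminescent readout of luciferin produced by CYP3A4 (20 nM) dealkylation of Luciferin-PPXE, 25 uM (its KM). NADPH-driven reaction ran 60 min at RT after 10 min compound preincubation; data scaled to 57 uM ketoconazole as 100% inhibition.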

[9] = Cell Viability - LYMP2-001 (AID 921);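 also: 0% = DMSO only and full inhibition = tetraoctylammonium bromide control wells; nearly all actives have a fitted effect of over 70% in size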
Procedure, shortened: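 CellTiter-Glo luminescence (intracellular ATP) after 24 hr compound exposure at 37 C, 2500 lymphoblastoid cells/well in complete medium. AC50 fitted with standard Hill equation; tetraoctylammonium bromide positive control.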

[10] = MultiTox-Fluor Cytotoxicity Assay - LYMP1-001 - Dead Cells (AID 946);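 also: 0% = DMSO and 100% = tetraoctylammonium bromide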
Procedure, shortened: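 AC50 from Hill fit of concentration-response; data normalized to DMSO (basal) and 15 uM tetraoctylammonium bromide (100%). LYMP1-001 lymphoblastoid cells, 2500/well, 16 hr compound at 37 C; dead-cell protease fluorescence, Ex/Em 485/520.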

[11] = MultiTox-Fluor Cytotoxicity Assay - LYMP1-001 - Live Cells (AID 947);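 also: 0% = DMSO only and full inhibition = tetraoctylammonium bromide control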
[12] = MultiTox-Fluor Cytotoxicity Assay - LYMP1-002 - Live Cells (AID 955); also: % is scaled to controls: 0 for no effect and ±100 for the full control effect
Procedure, shortened: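 Cells were seeded at 2500 per well and incubated 5 hr. Compounds were then added for 16 hr at 37 C, followed by MultiTox-Fluor reagent for 60 min at room temperature and fluorescence reading of viable-cell protease signal.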

[13] = MultiTox-Fluor Cytotoxicity Assay - LYMP1-002 - Dead Cells (AID 960);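 also: 0% = DMSO and 100% = tetraoctylammonium bromide; nearly all actives have a fitted effect of over 60% in size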
Procedure, shortened: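 Cells were plated, rested 5 hr, then treated with compound dilution series for 16 hr at 37 C. After adding substrate reagent and 60 min at room temperature, dead-cell protease fluorescence gave concentration-response curves fitted by the Hill equation.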

[14] = MultiTox-Fluor Cytotoxicity Assay - LYMP1-003 - Dead Cells (AID 961);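 also: 0% = DMSO and 100% = tetraoctylammonium bromide; nearly all actives have a fitted effect of over 70% in size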
Procedure, shortened: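 Human lymphoblastoid LYMP1-003 cells (2500/well) were treated with compounds for 16 hr at 37 C in complete medium. Dead-cell protease release was read by bis-AAF-R110 fluorescence (Ex/Em 485/520). AC50 came from Hill fits, normalized to DMSO and 15 uM tetraoctylammonium bromide.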

[15] = MultiTox-Fluor Cytotoxicity Assay - LYMP1-003 - Live Cells (AID 962);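 also: cells exposed to compound for 16 hours at 37 °C; 0% = DMSO only and full loss = 92 µM tetraoctylammonium bromide; cytotoxic hits lower the live-cell protease signal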
Procedure, shortened: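 Acute cytotoxicity is scored as a drop in live-cell protease activity in human lymphoblastoid LYMP1-003 cells after 16 hr compound exposure at 37 C. AC50 values come from Hill-equation modelling of concentration-response data.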

[16] = Cell Viability - LYMP1-003 - Assay at 24 hr (AID 963);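 also: plate controls were DMSO only for no effect and tetraoctylammonium bromide positive control for full effect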
Procedure, shortened: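 Cytotoxicity is scored as a concentration-dependent fall in ATP-linked luciferase signal in human lymphoblastoid LYMP1-003 cells treated 24 hr at 37 C in complete culture medium.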

[17] = Cell Viability - LYMP1-003 - Assay at 40 hr (AID 964); also: % is scaled to controls: 0 for no effect and ±100 for the full control effect; nearly all actives have a fitted effect of over 60% in size
Procedure, shortened: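 Luminescent ATP signal (CellTiter-Glo) served as the viability read-out after 40 hr compound treatment of human lymphoblastoid LYMP1-003 cells at 37 C. Decreases in ATP were fitted with the Hill equation to give AC50.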

[18] = Cell Viability - LYMP2-003 (AID 965);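 also: cells exposed to compounds for 24 h before reading; 0% = DMSO only and full effect = 92 µM tetraoctylammonium bromide; nearly all actives have a fitted effect of over 50% in size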
Procedure, shortened: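 CellTiter-Glo luminescence (cellular ATP) after 24 h compound exposure at 37 C in complete medium; 2500 cells/well, 5 h settling beforehand. Concentration-response fitted to standard Hill equation for AC50. Tetraoctylammonium bromide served as positive control.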

[19] = Cell Viability - LYMP1-002 - Assay at 16 hr (AID 948);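 also: 0% = DMSO alone and full effect = 92 µM tetraoctylammonium bromide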
Procedure, shortened: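 LYMP1-002 human lymphoblastoid cells, 2500/well; 5 hr 37 C; cpd 16 hr 37 C; CellTiter-Glo 30 min RT; luminescence (ATP). Concentration-response, Hill-fit AC50. Pos ctrl tetraoctylammonium bromide.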

Cytochrome P450 3A4 (Homo sapiens), sequence (P08684 whole entry, looked up): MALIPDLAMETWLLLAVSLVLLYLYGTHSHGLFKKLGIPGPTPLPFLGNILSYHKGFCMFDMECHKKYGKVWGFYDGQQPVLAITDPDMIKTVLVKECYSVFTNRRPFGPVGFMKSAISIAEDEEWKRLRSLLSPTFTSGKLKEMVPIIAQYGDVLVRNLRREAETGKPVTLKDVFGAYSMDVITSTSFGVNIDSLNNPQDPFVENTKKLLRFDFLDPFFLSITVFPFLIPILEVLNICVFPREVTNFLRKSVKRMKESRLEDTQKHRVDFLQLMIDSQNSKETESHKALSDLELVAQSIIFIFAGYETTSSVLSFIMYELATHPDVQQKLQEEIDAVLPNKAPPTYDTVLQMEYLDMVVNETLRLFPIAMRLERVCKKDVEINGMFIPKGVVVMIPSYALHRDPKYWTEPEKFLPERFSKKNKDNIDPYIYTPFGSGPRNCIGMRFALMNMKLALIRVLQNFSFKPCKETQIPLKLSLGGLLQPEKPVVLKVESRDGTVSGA

Cc1nc2ccc(Cl)cc2[nH]1
inactive: caspase-3 activation [1] -0.773% | outcome [2] | caspase-3 activation [3] 0.101% | caspase-3 activation [4] -1.32% | outcome [5] | outcome [6] | Potency [7] | Potency [8] | Potency [9] | outcome [10] | outcome [11] | outcome [12] | outcome [13] | Potency [14] | Potency [15] | Potency [16] | Potency [17] | Potency [18]

Cc1cccc2ccccc12
inactive: caspase-3 activation [1] 0.763% | outcome [2] | caspase-3 activation [3] 0.93% | caspase-3 activation [4] 0.828% | outcome [5] | outcome [6] | Potency [7] | Potency [8] | Potency [9] | outcome [10] | outcome [11] | outcome [19] | outcome [13] | Potency [14] | Potency [15] | Potency [16] | Potency [17] | Potency [18]

CSc1ccc(C=O)cc1
inactive: caspase-3 activation [1] -0.251% | outcome [2] | caspase-3 activation [3] 2.78% | caspase-3 activation [4] 0.206% | outcome [5] | outcome [6] | Potency [7] | Potency [8] | Potency [9] | outcome [10] | outcome [11] | outcome [19] | outcome [13] | Potency [14] | Potency [15] | Potency [16] | Potency [17] | Potency [18]

Cc1cccc(Br)c1
inactive: caspase-3 activation [1] -0.167% | outcome [2] | caspase-3 activation [3] 0.836% | caspase-3 activation [4] -1.49% | outcome [5] | outcome [6] | Potency [7] | Potency [8] | Potency [9] | outcome [10] | outcome [11] | outcome [19] | outcome [12] | Potency [14] | Potency [15] | Potency [16] | Potency [17] | Potency [18]

CC(C)N=C=NC(C)C
inactive: caspase-3 activation [1] -0.478% | outcome [2] | caspase-3 activation [3] 2.29% | caspase-3 activation [4] -0.83% | outcome [5] | outcome [6] | Potency [7] | Potency [8] | Potency [9] | outcome [10] | outcome [11] | outcome [19] | outcome [12] | Potency [15] | Potency [16] | Potency [17] | Potency [18]

CCCOCC(C)OCC(C)O (configuration not stated)
inactive: caspase-3 activation [1] -0.26% | outcome [2] | caspase-3 activation [3] -0.229% | caspase-3 activation [4] 0.323% | outcome [5] | outcome [6] | Potency [7] | Potency [8] | Potency [9] | outcome [10] | outcome [11] | outcome [19] | outcome [12] | Potency [15] | Potency [16] | Potency [17] | Potency [18]

O=[N+]([O-])c1cccc(C(F)(F)F)c1
inactive: caspase-3 activation [1] -1.76% | outcome [2] | caspase-3 activation [3] -0.931% | caspase-3 activation [4] 0.383% | outcome [5] | outcome [6] | Potency [7] | Potency [8] | Potency [9] | outcome [10] | outcome [11] | outcome [19] | outcome [13] | Potency [14] | Potency [15] | Potency [16] | Potency [17] | Potency [18]

NC(=S)NNC(N)=S
inactive: caspase-3 activation [1] -0.792% | outcome [2] | caspase-3 activation [3] 0.228% | caspase-3 activation [4] 1.03% | outcome [5] | outcome [6] | Potency [7] | Potency [8] | Potency [9] | outcome [11] | outcome [19] | outcome [12] | outcome [13] | Potency [14] | Potency [15] | Potency [16] | Potency [17] | Potency [18]

Cc1ccc2oc(=O)ccc2c1
inactive: caspase-3 activation [1] -0.888% | outcome [2] | caspase-3 activation [3] 1.34% | caspase-3 activation [4] -2.33% | outcome [5] | outcome [6] | Potency [7] | Potency [8] | Potency [9] | outcome [10] | outcome [19] | outcome [13] | Potency [14] | Potency [17] | Potency [18]
